From PubChem BioAssay
TLR4 MyD88 comp: inhibitors of human TLR4-MyD88 binding; HeLa CL3-4 TLR4/MyD88 BLA complementation, FRET ratio; inhibition, % at 8.4 µM; 200,000 compounds, 0.18% hits; AID 861; in the data active means inhibition above about 25%;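 further: 0% = vehicle and 100% = reference inhibitor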
NOD2-RIPK2 inh: inhibitors of human NOD2-RIPK2 interaction. O43353. AID 624267. inhibition, % at 4.98 µM. 360,000 compounds, 0.38% hits. CHO BLA complementation NOD2-RIPK2, CCF4 ratio; in the data active means inhibition above about 21%;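 further: 0% = vehicle only and 100% = reference blocker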
IDE cell inh: inhibits human insulin-degrading enzyme in HEK cells; FAbetaB cleavage, fluorescence polarization; 320,000 compounds, 0.41% hits; P14735; inhibition, % at 5.59 µM;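 active means percent inhibition above the average of all tested compounds plus 3 SD, set per screening campaign, cut at about 16% in these data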;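 further: IDE supplied by intact live HEK cells; FP after avidin binding of uncleaved biotin substrate so inhibition keeps polarization high; 0% = DMSO wells and 100% = 60 µM reference IDE inhibitor Ii1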
TLR9-MyD88 inh: TLR9-MyD88 interaction inhibition; 340,000 compounds, 0.21% hits; inhibition, % at 4.98 µM; CHO BLA complementation TLR9-MyD88, CCF4 FRET ratio;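 active means inhibition above the mean over all tested compounds plus 3 SD, cut at about 21% in these data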;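 further: 0% = DMSO only wells and 100% = clavulanate BLA inhibitor control wells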
IDE act: activators of human insulin-degrading enzyme in cells; HEK cells, FAbeta-B cleavage, fluorescence polarization; 0% vehicle, 100% cell-free pure enzyme wells; AID 493087; 340,000 compounds, 0.073% hits; activation, % at 5.96 µM; P14735;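 active means activation above the mean of all tested compounds plus 3 SD, set per screening campaign, cut at about 17% in these data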
NOD2-RIPK2 conf: NOD2-RIPK2 interaction inhibition confirmed | shares compounds with NOD2-RIPK2 inh | CHO cells, NOD2-RIPK2 BLA complementation, CCF4 FRET | inhibition, % at 4.98 µM | 1,200 compounds, 70% hits | AID 624370;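 active means mean inhibition across replicates above a set limit taken from the earlier primary screen, cut at about 21% in these data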;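 further: 0% = DMSO-only wells and the high end = clavulanate BLA-blocked wells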
BLA counter: NOD2-RIPK2 counterscreen BLA reporter activity | shares compounds with NOD2-RIPK2 inh | inhibition, % at 4.98 µM | 1,200 compounds, 57% hits | CHO BLA reporter, CCF4 FRET ratio;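 active means mean inhibition above the low-control mean inhibition plus three low-control SD, cut at about 11% in these data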;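 further: 0% = DMSO only wells and 100% = clavulanate high control wells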
Active calls of the source: *; x = not tested or not shown. In the library only some 0.86% were active in any assay of this set; here they are far more common.

SMILES | TLR4 MyD88 comp | NOD2-RIPK2 inh | IDE cell inh | TLR9-MyD88 inh | IDE act | NOD2-RIPK2 conf | BLA counter
Cn1c(SCC(=O)NNC(=O)Nc2ccccc2)nnc1-c1ccccc1 | x | 24.0* | 1.3 | 15.4 | 2.5 | 10.8 | 9.8
OCC[C@@H]1C[C@H](O)[C@@H](O)[C@]2(Cc3ccccc3CCO2)O1 | x | -14.6 | -1.0 | -14.2 | -6.2 | x | x
COc1ccc(N2C(=O)CC(Sc3nnc(-c4ccccc4)o3)C2=O)cc1 (stereo not drawn) | 0.7 | 6.5 | 7.9 | 3.6 | -19.0 | x | x
O=C(NCc1ccc(Cl)cc1)c1cccc2c1C(=O)N(CC1CCCO1)C2 (stereo not drawn) | x | 38.9* | -0.7 | -5.8 | 1.9 | 3.2 | -1.5
Cc1cc(C)nc(NN2C(=O)/C(=C/c3ccccc3)SC2=S)n1 | 7.7 | -3.9 | -3.0 | 6.8 | -9.6 | x | x
CCOC(=O)N1CCC(NC(=O)c2ccc3c(c2)N=C(CC)c2ccccc2S3)CC1 | x | -4.7 | -0.1 | 1.5 | -1.8 | x | x
CSCCC(c1nc2ccccc2[nH]1)n1c(=O)c(-c2cc3ccccc3[nH]2)nc2ccccc21 (stereo not drawn) | x | 40.0* | x | x | x | 34.6* | 59.4*
O=C(Nc1nc2cc3c(cc2s1)OCO3)c1ccc(N2C(=O)CCC2=O)cc1 | x | 22.4* | -1.7 | 1.4 | 3.8 | 32.1* | 30.6*
CN1CCN(C2CC(=O)N(c3ccc4c(c3)OCCO4)C2=O)CC1 (stereo not drawn) | -4.1 | 23.9* | 1.6 | -5.9 | -1.9 | -1.4 | -1.8
O=[N+]([O-])c1ccccc1N/N=C/c1c[nH]c2ccccc12 | -16.1 | -7.0 | -5.7 | -5.5 | 6.1 | x | x
O=C(Nc1ccc(S(=O)(=O)N2CCCC2)cc1)c1ccc([N+](=O)[O-])o1 | x | 23.0* | 0.4 | 2.3 | 3.0 | 27.1* | 20.5*
C=C1CC(Cn2cc(Br)c(=O)[nH]c2=O)(c2ccc(-c3ccccc3)cc2)OC1=O (stereo not drawn) | x | 79.3* | x | 9.4 | -7.7 | 71.0* | 8.5
O=C1C2C3C=CC(CC3)C2C(=O)N1/N=C/c1ccc(O)cc1 (stereo not drawn) | 10.1 | -3.3 | 7.0 | -1.7 | -3.2 | x | x
Cc1cc(C)c(NC(=O)C2CCN(c3cnccn3)CC2)c(C)c1 | 0.2 | 28.1* | -4.0 | -11.1 | 3.0 | -7.7 | -1.5
O=c1c(-c2cc3ccccc3[nH]2)nc2ccccc2n1C(CCc1ccccc1)c1nc2ccccc2[nH]1 (stereo not drawn) | x | 38.4* | x | x | x | 36.0* | 61.9*
COc1ccccc1C(=O)Nc1ccc(C)cc1C(=O)c1ccccc1 | -1.5 | 22.4* | 1.8 | -3.4 | 0.3 | -10.1 | -4.5
Cc1cccc(C2=NN(c3ccc(Br)cc3)[C@@H](C(=O)N3CCOC3=O)[C@@H]2c2ccc(F)cc2)c1 | -11.1 | -0.8 | 1.1 | -12.1 | 0.2 | x | x
CC[C@]12C(=O)N(C)C[C@H]([C@@H]3C(=O)N(Cc4ccccc4)C(=O)[C@@H]31)N2C(=O)c1ccc(C(C)(C)C)cc1 | x | -7.8 | x | -9.9 | 3.1 | x | x
Cc1ccc(-n2nc3c(N4CCC(C(=O)NCc5ccccc5C)CC4)nnc(C)c3c2C)cc1 | x | 24.0* | 7.5 | 5.7 | 6.8 | 36.5* | 7.4
O=C(NCc1ccccc1)C(CCc1ccccc1)n1c(=O)c(-c2ccccc2)nc2ccccc21 (stereo not drawn) | x | 28.9* | x | x | x | 6.3 | 1.1
CCOc1ccccc1CNC(=O)C1CCN(c2nnc(C)c3c(C)n(-c4ccc(C)cc4)nc23)CC1 | x | 37.1* | 0.6 | -5.8 | 4.0 | 35.4* | 11.6*
O=C1C=CC(=O)N1c1cccc(-c2ccccc2)c1 | x | 36.1* | 0.0 | 12.7 | -37.6 | 89.6* | 29.3*
C/C(=N\Nc1ccc([N+](=O)[O-])cc1)c1cccc(N)c1 | 5.4 | 23.8* | 5.3 | 10.9 | 2.2 | 18.6 | 21.1*
COc1cc(C(=O)NCCc2ncccc2C)ccc1OC1CCN(C(C)=O)CC1 | x | -5.0 | 2.8 | -1.2 | 5.2 | x | x
COc1ccc(C2=NN(C(=O)CSc3nnc(C)n3C)C(c3ccco3)C2)cc1 (stereo not drawn) | -9.7 | 2.2 | 2.1 | -1.2 | -4.8 | x | x
